In PubChem BioAssay:

Target: Neurogenic locus notch homolog protein 2 (Homo sapiens) (UniProt Q04721)
Assay: Notch2 binders on small-molecule microarrays, primary screen, biochemical, small-molecule microarray, 635 nm fluorescence, stem cell growth factors (AID 1073)
Settings: Notch2 binding, higher = more signal

Chain of Neurogenic locus notch homolog protein 2 (Homo sapiens) (Q04721 whole entry, looked up): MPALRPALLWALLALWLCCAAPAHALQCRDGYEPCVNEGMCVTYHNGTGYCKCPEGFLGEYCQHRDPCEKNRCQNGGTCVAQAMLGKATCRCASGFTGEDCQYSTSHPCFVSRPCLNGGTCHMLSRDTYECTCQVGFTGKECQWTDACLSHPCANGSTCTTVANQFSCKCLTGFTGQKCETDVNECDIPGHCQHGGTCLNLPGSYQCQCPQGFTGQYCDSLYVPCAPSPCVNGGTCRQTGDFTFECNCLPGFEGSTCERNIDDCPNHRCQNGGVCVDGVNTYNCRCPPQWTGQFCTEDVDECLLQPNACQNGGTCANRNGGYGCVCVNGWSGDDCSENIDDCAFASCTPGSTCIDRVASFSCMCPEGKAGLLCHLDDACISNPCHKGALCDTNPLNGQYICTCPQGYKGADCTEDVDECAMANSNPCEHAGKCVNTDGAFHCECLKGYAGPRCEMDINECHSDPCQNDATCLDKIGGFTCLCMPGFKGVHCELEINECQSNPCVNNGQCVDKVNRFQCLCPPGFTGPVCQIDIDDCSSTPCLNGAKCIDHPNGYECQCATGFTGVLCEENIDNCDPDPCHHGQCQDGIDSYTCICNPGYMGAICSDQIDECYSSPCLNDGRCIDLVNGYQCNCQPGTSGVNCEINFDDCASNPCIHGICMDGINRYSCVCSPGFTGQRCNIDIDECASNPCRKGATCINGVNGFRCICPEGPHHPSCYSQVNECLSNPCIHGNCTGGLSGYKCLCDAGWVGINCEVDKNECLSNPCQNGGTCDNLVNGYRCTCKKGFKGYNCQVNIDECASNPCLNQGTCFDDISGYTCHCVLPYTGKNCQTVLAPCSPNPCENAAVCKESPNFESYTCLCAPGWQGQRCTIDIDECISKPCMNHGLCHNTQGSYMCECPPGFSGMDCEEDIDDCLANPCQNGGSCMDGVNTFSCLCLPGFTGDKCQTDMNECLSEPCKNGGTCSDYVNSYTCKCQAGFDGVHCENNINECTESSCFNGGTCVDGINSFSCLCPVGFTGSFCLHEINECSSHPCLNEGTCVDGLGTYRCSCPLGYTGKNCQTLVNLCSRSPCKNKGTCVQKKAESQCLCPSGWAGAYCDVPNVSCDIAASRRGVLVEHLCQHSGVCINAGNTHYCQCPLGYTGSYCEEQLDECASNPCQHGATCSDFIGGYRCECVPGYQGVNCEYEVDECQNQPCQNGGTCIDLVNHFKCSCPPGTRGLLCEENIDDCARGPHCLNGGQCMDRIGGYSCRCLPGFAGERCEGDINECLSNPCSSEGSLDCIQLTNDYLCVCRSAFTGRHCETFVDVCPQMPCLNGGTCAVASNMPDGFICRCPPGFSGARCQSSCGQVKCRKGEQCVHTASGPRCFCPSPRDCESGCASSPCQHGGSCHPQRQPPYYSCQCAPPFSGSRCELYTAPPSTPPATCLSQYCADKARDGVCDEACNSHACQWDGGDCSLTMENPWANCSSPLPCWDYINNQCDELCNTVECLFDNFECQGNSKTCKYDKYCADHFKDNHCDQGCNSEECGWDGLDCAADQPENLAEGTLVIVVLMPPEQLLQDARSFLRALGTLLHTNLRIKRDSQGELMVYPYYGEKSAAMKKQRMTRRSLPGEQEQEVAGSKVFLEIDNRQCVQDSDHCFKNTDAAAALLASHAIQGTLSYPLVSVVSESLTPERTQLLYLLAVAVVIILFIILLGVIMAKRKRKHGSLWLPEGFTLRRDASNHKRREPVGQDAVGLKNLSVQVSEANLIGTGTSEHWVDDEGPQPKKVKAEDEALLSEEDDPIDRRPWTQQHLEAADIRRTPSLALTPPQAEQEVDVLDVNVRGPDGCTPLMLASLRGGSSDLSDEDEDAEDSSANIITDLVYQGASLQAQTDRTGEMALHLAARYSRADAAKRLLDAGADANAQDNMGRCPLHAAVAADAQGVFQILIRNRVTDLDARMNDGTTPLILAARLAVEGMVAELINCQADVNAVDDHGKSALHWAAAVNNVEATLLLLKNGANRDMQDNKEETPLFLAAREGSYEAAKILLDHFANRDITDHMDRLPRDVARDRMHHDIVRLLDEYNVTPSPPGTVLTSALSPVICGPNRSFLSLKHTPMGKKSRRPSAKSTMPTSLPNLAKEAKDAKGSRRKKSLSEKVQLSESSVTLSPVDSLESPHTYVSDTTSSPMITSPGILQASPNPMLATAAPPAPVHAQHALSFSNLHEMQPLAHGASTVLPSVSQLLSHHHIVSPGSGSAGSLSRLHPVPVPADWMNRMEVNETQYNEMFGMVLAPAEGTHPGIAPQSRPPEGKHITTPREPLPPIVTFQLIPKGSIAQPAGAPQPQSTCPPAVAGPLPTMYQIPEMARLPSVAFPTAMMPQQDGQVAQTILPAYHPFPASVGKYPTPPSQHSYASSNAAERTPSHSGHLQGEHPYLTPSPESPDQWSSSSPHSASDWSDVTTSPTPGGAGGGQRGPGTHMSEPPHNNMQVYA

Row | Compound | composite z-score
1 | COc1ccc(-c2ccccc2[C@@H]2N[C@H](C(=O)O)CC[C@H]2C)cc1 | 0.244
2 | CCOC(=O)C[C@H]1[C@H](OC(=O)c2cc3ccccc3oc2=O)[C@@H](NC(=O)C2CCCCC2)c2cc(OCCCO)ccc2N1C(=O)c1ccc2ccccc2n1 | 0.432
3 | NC(=O)NCC#Cc1ccc2c(c1)[C@]1(C(=O)N2)[C@H](C(=O)N2CCCCCCC2)[C@H]2C(=O)O[C@H](c3ccccc3)[C@H](c3ccccc3)N2[C@@H]1c1ccccc1OCCO | 1.43
4 | Cc1ccc(N2C(=O)c3ccccc3[C@@H](C(=O)NCc3ccccc3)[C@@H]2c2ccc(CO)cc2)nc1 | -0.272
5 | COC(=O)C(CC#Cc1ccc2c(c1)[C@]1(C(=O)N2)[C@H](C(=O)N2CCCCCCC2)[C@H]2C(=O)O[C@H](c3ccccc3)[C@H](c3ccccc3)N2[C@@H]1c1ccc(O)cc1)C(=O)OC | -1.07
6 | COc1ccc([Si](C)(C)[C@@H]2[C@@H](CCO)O[C@]3(C(=O)N(Cc4ccc(NC(=O)[C@H](C)O)cc4)c4ccccc43)[C@H]2C)cc1 | 0.684
7 | C=CCNC(=O)[C@@H]1[C@H]2C(=O)O[C@H](c3ccccc3)[C@H](c3ccccc3)N2[C@H](c2ccc(OCCO)cc2)[C@@]12C(=O)N(C(=O)OCCOC)c1ccc(C#CC3(O)CCCCCC3)cc12 | 1.42
8 | CC1CC/C=C\[C@H]2OC34C=CCN(Cn5nnc6ccccc65)C(=O)[C@H]3N(C(C)CO)C(=O)[C@@H]4C2C(=O)O1 (stereo not given in full) | -0.64
9 | COc1ccc([Si](C)(C)[C@H]2[C@H](CC(=O)N(CCO)Cc3ccccc3)O[C@@]3(C(=O)N(C)c4ccccc43)[C@@H]2C)cc1 | -0.0546
10 | CO[C@H]1COC(=O)[C@H](CCSC)NC(=O)CC=C[C@@H](C)COC(=O)[C@@H](OCc2ccccc2)C=C[C@@H]1C | -0.206
11 | C=CCOC(=O)[C@@H]1[C@H]2C(=O)O[C@H](c3ccccc3)[C@H](c3ccccc3)N2[C@H](c2ccc(OCCOC(=O)[C@H]3C[C@H]4C(=O)N[C@@H](CCCCNC(C)=O)C(=O)N4[C@H]3c3ccc(O)cc3)cc2)[C@@]12C(=O)Nc1ccc(I)cc12 | 0.5
12 | O=[N+]([O-])c1ccc(C[n+]2ccc3ccc(O)cc3c2)o1 | 0.37
13 | COCCOC(=O)N1C(=O)[C@@]2(c3cc(C#CC4=CCCCC4)ccc31)[C@H](C(=O)NC[C@H](O)c1ccccc1)[C@H]1C(=O)O[C@H](c3ccccc3)[C@H](c3ccccc3)N1[C@@H]2c1ccccc1OCCO | 1.15
14 | CCOC(=O)C1=CC[C@@H](c2ccc(-c3ccc(OCc4ccccc4)cc3)c(OC)c2)N(S(=O)(=O)c2ccc(C)cc2)[C@H]1c1ccccc1 | 1.49
15 | COC(=O)[C@@]1(Cc2ccc(OC)cc2)[C@H]2c3cc(C(=O)N(C)C)n(Cc4ccc(C)c(F)c4F)c3C[C@H]2CN1C(=O)c1ccccc1 | 0.498
16 | CCCC=C(CCC)[C@@H](NS(=O)(=O)c1ccc(-c2ccccc2)cc1)c1ccc(C(=O)OC)cc1 | 0.268
17 | CCOC(=O)[C@H]1C/C=C/C[C@H](C(=O)OCC)C(=O)O[C@H]2[C@@H](OC)O[C@H](CO)[C@@H](OC(=O)Nc3ccc(Br)cc3)[C@@H]2OC1=O | 0.798
18 | C=C[C@H](OC)[C@@H](OC(=O)Nc1ccc(SC)cc1)c1ccc(O)c(F)c1 | 0.474
19 | COCCOC(=O)N1C(=O)[C@@]2(c3cc(C#CCNC(N)=O)ccc31)[C@H](c1ccc(OCCO)cc1)N1[C@H](c3ccccc3)[C@H](c3ccccc3)OC(=O)[C@H]1[C@@H]2C(=O)N1CCCCCCC1 | 0.315
20 | CN(C)c1ccc(C(O)C2C=CC3C(=O)NC(=O)C3N2Nc2ccc(Cl)cc2Cl)cc1 (stereo not given) | 0.879
21 | COCCOC(=O)N1C(=O)[C@@]2(c3cc(C#CCC(C(=O)OC)C(=O)OC)ccc31)[C@H](C(=O)N1CCN(c3ncccn3)CC1)[C@H]1C(=O)O[C@H](c3ccccc3)[C@H](c3ccccc3)N1[C@@H]2c1ccc(O)cc1 | 1.08
22 | COCCOC(=O)N1C(=O)[C@@]2(c3ccccc31)[C@H](C(=O)N1CCc3cc(OC)c(OC)cc3C1)[C@H]1C(=O)O[C@H](c3ccccc3)[C@H](c3ccccc3)N1[C@@H]2c1ccccc1OCCO | 0.809
23 | CC(C)=C1C(=O)C(c2ccccc2)=C2CN3C(=O)N(CCc4ccccc4)C(=O)[C@]3(Cc3ccccc3)[C@H]21 | -0.272
24 | CO[C@H]1COC(=O)CC=C[C@H](C)COC(=O)[C@@H](OCc2ccccc2)C=C[C@@H]1C | -1.49
25 | [N-]=[N+]=NCc1ccccc1C[C@@]1(C(=O)N2CCOCC2)N=C(c2ccc(OCCCO)cc2)O[C@@H]1c1ccccc1N=[N+]=[N-] | 1.59
